This is a sample that favours compounds with a hit; in the whole collection about 8.7% have one here.
BAZ2B block: qHTS Assay for Inhibitors of BAZ2B | AlphaScreen BAZ2B-H3K14Ac peptide displacement | Bromodomain adjacent to zinc finger domain protein 2B (Homo sapiens), Q9UIF8 | 360,000 compounds, 4.4% hits | Potency, µM (series often up to 114 µM), usual class: inhibitors; note: nearly all actives have a fitted effect of over 60% in size
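Compounds, titrated to a top concentration of 110 uM, were incubated 30 min at room temperature with preformed BAZ2B/acetyl-K14 H3 peptide complex (50 nM each). Proximity signal was measured by AlphaScreen after 20 min with beads.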
HP1b binding inh: HTS for Inhibitors of HP1-beta Chromodomain Interactions with Methylated Histone Tails; Chromobox protein homolog 1 (Homo sapiens), P83916; AlphaScreen HP1-beta / biotin-H3K9me3 peptide binding; Potency, µM (doses to about 114 µM), actives largely listed as inhibitors; AID 540317, 2011; 390,000 compounds, 0.56% hits; note: nearly all actives have a fitted effect of over 70% in size
Target sequence (P83916 whole entry, looked up): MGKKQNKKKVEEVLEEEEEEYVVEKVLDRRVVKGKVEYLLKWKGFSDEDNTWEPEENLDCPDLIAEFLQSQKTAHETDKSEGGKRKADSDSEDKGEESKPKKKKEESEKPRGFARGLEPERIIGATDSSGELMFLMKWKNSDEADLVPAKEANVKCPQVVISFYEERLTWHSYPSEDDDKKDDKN
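Compound inhibition of the preformed complex between 50 nM HP1-beta and 50 nM biotinylated H3K9me3 peptide was read by AlphaScreen. Buffer was PBS pH 7.4 with 0.01% Tween-20. Incubations ran 30 min at room temperature, with 10 ug/mL donor/acceptor beads.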
JMJD2A Tudor: qHTS Assay for Inhibitors of JMJD2A-Tudor Domain; Lysine-specific demethylase 4A (Homo sapiens), O75164; AlphaScreen JMJD2A-Tudor / H3K4me3 peptide binding; Potency, µM (top dose mostly 114 µM), most hits filed as inhibitors; 390,000 compounds, 4.4% hits; AID 504339, 2011; note: nearly all actives have a fitted effect of over 50% in size
Sfp inh: qHTS Assay for Inhibitors of Bacillus subtilis Sfp phosphopantetheinyl transferase (PPTase). 4'-phosphopantetheinyl transferase ffp (Bacillus subtilis), Q9F4F7. Biochemical Sfp PPTase activity, qHTS. Potency, µM, most hits filed as inhibitors. 310,000 compounds, 3.5% hits. AID 1490, 2009;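 note: the enzyme is Sfp with the accession as filed and its product quenches rhodamine fluorescence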
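Fluorescence-quenching assay: 15 nM Sfp-PPTase preincubated 15 min at room temperature with compound, then 5 uM rhodamine-CoA and 12.5 uM BHQ-2-labelled YbbR peptide added. Fluorescence (ex 525/em 598 nm) read at start and after 30 min; difference gives rate.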
G9a block: qHTS Assay for Inhibitors of Histone Lysine Methyltransferase G9a. Histone-lysine N-methyltransferase EHMT2 (Homo sapiens), Q96KQ7. G9a H3K9 monomethylation, AlphaScreen, 2 h. Potency, µM (titrated, usually from 102 µM), most hits filed as inhibitors. 350,000 compounds, 8.8% hits. AID 504332, 2011; note: nearly all actives have a fitted effect of over 75% in size
Target sequence (Q96KQ7 913-1193 limits assumed): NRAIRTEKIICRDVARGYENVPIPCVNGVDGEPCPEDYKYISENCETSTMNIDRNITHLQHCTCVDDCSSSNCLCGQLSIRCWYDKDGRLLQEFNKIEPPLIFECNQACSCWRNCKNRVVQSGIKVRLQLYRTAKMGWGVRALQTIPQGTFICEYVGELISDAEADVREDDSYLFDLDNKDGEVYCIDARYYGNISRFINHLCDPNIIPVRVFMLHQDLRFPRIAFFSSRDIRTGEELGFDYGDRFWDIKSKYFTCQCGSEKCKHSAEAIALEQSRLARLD
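Chemiluminescent proximity detection of H3K9 monomethylation, read after 10 min bead incubation in the dark. Reaction: 20 nM G9a, 500 nM biotin-H3K9 peptide, 20 uM SAM cofactor, 2 h, room temperature, following 15 min enzyme-compound preincubation.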
12-LOX inh: Primary qHTS assay for inhibitors of human arachidonate 12S-lipoxygenase (ALOX12): Round 2; Polyunsaturated fatty acid lipoxygenase ALOX12 (Homo sapiens), P18054; purified 12hLO, xylenol orange hydroperoxide absorbance; Potency, µM (doses to about 108 µM), usual class: inhibitors; 580,000 compounds, 1.1% hits; AID 1671190, 2021
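Hydroperoxide product was detected by ferrous iron/xylenol orange as the 573 to 405 nm absorbance ratio. Arachidonic acid at 40 uM (final) was turned over for 30 min at room temperature by 150 nM human 12hLO, pH 7.0 Hepes buffer, after 15 min compound preincubation.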
12-hLO 8HQ R1: Cuvette-Based Assay for Inhibitors of 12-hLO (12-human lipoxygenase): 8HQ Series - Round 1; 35 compounds, 60% hits; Potency, µM, usual class: inhibitors; shares compounds with BAZ2B block; purified 12-hLO, cuvette UV 234 nm product formation;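 active = compounds that slowed 12-hLO product formation enough to yield a measured IC50 potency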
KDM4E inh: Inhibitors of Human Jumonji Domain Containing 2E (JMJD2E): 8HQs - Round 1. shares compounds with BAZ2B block. JMJD2E demethylase, FDH-coupled NADH fluorescence (FDH is formaldehyde dehydrogenase). Potency, µM (highest dose often 57 µM), usual class: inhibitors. 130 compounds, 89% hits. AID 493212, 2011
ME-1 prolif: qHTS Assay for Compounds Blocking the Interaction Between CBF-beta and RUNX1 for the Treatment of Acute Myeloid Leukemia: ME-1 cellular proliferation; shares compounds with BAZ2B block; ME-1 cell proliferation, ATP luminescence, 48 h; Potency, µM (doses to about 56.1 µM), hits mostly inhibitors; 140 compounds, 20% hits; AID 504370, 2011
A number is an active result; . = inactive; ? = inconclusive; / = no result shown; ! = not active in a repeat; [ ] = remark or other dose. Unless noted, calls come from the whole dose curve; as a rule, active = well fitted curve in the direction sought with a large enough effect; inconclusive = small, poorly fitted or top-dose-only effect, or another doubt; inactive = no such curve, though single readings can be large; an effect the other way counts as inactive or inconclusive.

SMILES	BAZ2B block	HP1b binding inh	JMJD2A Tudor	Sfp inh	G9a block	12-LOX inh	ME-1 prolif	others
Cc1ccc2c(c1)N(C(=O)CCC(=O)N1CCN(c3ccccn3)CC1)CC(C)O2 (stereo not drawn)	.	.	.	.	.	.	/
COc1ccc(CNC(=O)c2ccc3ccccc3n2)cc1	.	.	.	.	.	.	/
CCC(=O)NC(c1cc(Cl)c2cccnc2c1O)C(C)C (stereo not drawn)	79µM	.	?	/	.[12.7 µM]	.	/	12-hLO 8HQ R1=1.2µM;KDM4E inh=20µM
Oc1ccc(/C=N/NC(=S)Nc2cccnc2)c(O)c1O	2.2µM	5µM	3.5µM	3.5µM	.	?	?
O=C(NCCc1c[nH]c2ccccc12)Nc1ccccc1	.	.	.	.	.	.	/
CC(C)OCc1ccc(CNC(=O)CC(C)c2ccccc2)cc1 (stereo not drawn)	/	/	/	/	/	.	/
NC(Cc1ccc(O)c(O)c1)C(=O)O (stereo not drawn)	/	/	/	.	/	/	?
N[C@H](Cc1ccc(O)c(O)c1)C(=O)O	/	/	/	?	18µM	/	.
Cc1n[nH]c(=O)c2c(NC(=O)COC(=O)Cc3ccc(Cl)cc3Cl)oc(C)c12	.	.	.	/	.[0.501 µM]	.	/
COc1ccc(NC(C)=O)cc1NC(=O)CCc1ncc(-c2ccccc2F)o1	/	/	/	/	/	.	/
CCC(=O)NC(c1ccco1)c1cc(Br)c2cccnc2c1O (stereo not drawn)	28µM	/	/	/	.[12.7 µM]	?	/	12-hLO 8HQ R1=2µM;KDM4E inh=32µM
O=C(OCC1OC(OC(=O)c2cc(O)c(O)c(OC(=O)c3cc(O)c(O)c(O)c3)c2)[C@@H](OC(=O)c2cc(O)c(O)c(OC(=O)c3cc(O)c(O)c(O)c3)c2)C(OC(=O)c2cc(O)c(O)c(OC(=O)c3cc(O)c(O)c(O)c3)c2)C1OC(=O)c1cc(O)c(O)c(OC(=O)c2cc(O)c(O)c(O)c2)c1)c1cc(O)c(O)c(OC(=O)c2cc(O)c(O)c(O)c2)c1 (stereo partly drawn)	/	/	/	11µM	?	/	22µM
Nc1nc(-c2ccccc2)c(N=Nc2ccc(Cl)cc2)s1	?	?	?	25µM	2µM	.	.
c1ccc2c(c1)CCC(N1CCN(Cc3cc4n(n3)CCCNC4)CC1)C2 (stereo not drawn)	/	/	/	/	/	.	/
CCn1ncc(N2CCCC(CC(=O)NCc3ccc(C)c(C)c3)C2)cc1=O (stereo not drawn)	/	/	/	/	/	.	/
COC(=O)C1CCN(C(=O)COC(=O)c2cc3ccccc3[nH]2)CC1	/	/	/	/	/	.	/
CC(=O)NC(c1ccco1)c1cc(Cl)c2ccc(N3CCCCC3)nc2c1O (stereo not drawn)	?	/	/	/	4µM	/	/	12-hLO 8HQ R1=.;KDM4E inh=20µM
Cc1cc(C(=O)NC2Cc3ccccc3C2)c(C)o1	.	.	.	.	/	.	.
Cn1c(=O)n(C)c2cc([N+](=O)[O-])c(N3CCN(S(=O)(=O)c4ccc(C(C)(C)C)cc4)CC3)cc21	.	.	.	.	?	.	/
N#Cc1ccc(C(=O)Oc2ccc(Br)cc2)cc1	/	/	/	/	/	.	/
CC(=O)NC(c1cc(F)c2cccnc2c1O)C1CC1 (stereo not drawn)	50µM	.	79µM	/	?	.	/	12-hLO 8HQ R1=.;KDM4E inh=29µM
COc1cccc(CN2Cc3cc(NC(=O)c4ccc([N+](=O)[O-])cc4)ccc3OCC2=O)c1OC	/	/	/	/	/	.	/
CCCNC(=O)COC(=O)c1cc(Cl)c(OC)c(OC)c1	/	/	/	/	/	.	/
c1ccc(CSc2ccc(-c3ccccn3)nn2)nc1	4.5µM	.	?	.	.	.	?
COc1ccc(-c2c(O)c3cc(O)cc(O)c3oc2=O)cc1	/	/	/	.	/	/	/
SMILES	BAZ2B block	HP1b binding inh	JMJD2A Tudor	Sfp inh	G9a block	12-LOX inh	ME-1 prolif	others
Oc1ccc(/C=N/NC(=S)Nc2cccnc2)c(O)c1	2.8µM	.	40µM	.	25µM	?	14µM
CCc1cnc2c(c1SCC(=O)Nc1ccccc1C)c(=O)n(C)c(=O)n2C	/	/	/	/	/	.	/
CCC(=O)NC(c1cc(Cl)c2cccnc2c1O)C1CC1 (stereo not drawn)	32µM	.	79µM	/	.[12.7 µM]	.	/	12-hLO 8HQ R1=1.6µM;KDM4E inh=32µM
COc1cc(CN2CCCC(C)C2)ccc1OCc1ccccc1 (stereo not drawn)	.	.	.	.	/	.	/
CNS(=O)(=O)Cc1ccccc1CNC(=O)c1cc(Br)ccc1Cl	/	/	/	/	/	.	/
COc1cc(/C=N/NC(=O)c2cncc(Br)c2)cc([N+](=O)[O-])c1O	8.9µM	.	.[11.4 µM]	.	?	.	35µM
O=C(NN1C(=O)CSC1=S)C(=O)NN1C(=O)CSC1=S	?	.	32µM	?	?	.	.
CCS(=O)(=O)Nc1ccc(C)n(CC(=O)N2CCN(CC(C)C)CC2)c1=O	/	/	/	/	/	.	/
O=c1[nH]cc(I)cc1I	.	.	.	22µM	.	.	.
Cc1cc2ccccn2c1C(=O)c1ccncc1	.	.	.	.	.	.	/
O=c1oc2c(O)c(O)cc3c(=O)oc4c(O)c(O)cc1c4c23	0.79µM	?	0.71µM	?	1.3µM	?	.
CC(=O)Oc1cc2cccc(OC(C)=O)c(=O)c2c(OC(C)=O)c1OC(C)=O	1.6µM	?	8.9µM	.	2.8µM	/	?
COc1cc(-c2nc3ccc(C)cn3c2Nc2ccc(Cl)cc2)ccc1O	.	.	?	/	?	?	/
CCOC(=O)[C@H](CCc1ccccc1)N[C@@H](C)C(=O)N1[C@H](C(=O)O)C[C@H]2CCCC[C@@H]21	/	/	/	.	.	/	.
NCCc1ccc(O)c(O)c1	?	14µM	32µM	79µM!	8.9µM	2.8µM!	.
CC(=O)N(Cc1ccc(C(C)C)cc1)C1CC1	/	/	/	/	/	.	/

Source: PubChem
